PubChem BioAssay (NCATS)
Records with an inconclusive call do not appear. The source made the active and inactive calls. The call rests on the fitted dose curve; in most records, active means well fitted inhibition curve with a large enough effect; inconclusive means small, poorly fitted or top-dose-only effect; inactive means flat fitted curve, though single readings scatter.

Experiment: qHTS to identify inhibitors of the type 1 interferon - major histocompatibility complex class I in skeletal muscle: primary screen against the NCATS Pharmaceutical Collection (AID 1347407)
Settings: human skeletal muscle cells, IFN-b-induced MHC-I HiBiT luminescence, 24 h; series mostly up to 45.9 µM; activity change, negative = inhibition: at the top concentration
Source text: Assay Submitter (PI): Travis B. Kinder Ph.D. & James Inglese Ph.D.
Assay Development and Screening Technology Laboratory (ADST)
National Center for Advancing Translational Sciences (NCATS), Rockville, MD
National Institute of Health (NIH), Bethesda, Maryland
Idiopathic inflammatory myopathies, collectively referred to as myositis, are a group of rare autoimmune diseases characterized by skeletal muscle inflammation, weakness, and usually accompanied by systemic pathologies of the skin, lungs, or vasculature. Current immunosuppressive therapies and glucocorticoids are often not curative and are accompanied by harsh side effects, especially in children with juvenile myositis. We initiated a drug repurposing and development program to identify more targeted, less toxic therapeutics to treat myositis. Although its cause is not known, muscle from a subset of patients have an abundance of the inflammatory type 1 interferon (IFN) and a down-stream product major histocompatibility complex class I (MHC class I), which are both thought to contribute to damage and weakness. We conducted quantitative high throughput screening on 6,576 compounds (4,679 unique) through a series of cell-based assays to identify those that inhibit the IFN-stimulated expression of MHC class I in muscle precursor cells (myoblasts). The compound identification and evaluation strategy utilized a primary screen with reporter-tagged MHC class I in genome-engineered myoblasts, ATP content counter screen for viability, HLA-ABC immunofluorescence secondary screen, and HLA-B RT-qPCR tertiary screen.
The primary screen utilized CRISPR/Cas9 genome-engineering of immortalized human myoblasts, C25cl48, where a pro-luminescent reporter HiBit was fused to the C-terminus of endogenous MHC class I allele HLA-B*08:01 (HLA-B HiBit myoblasts). HiBit is an 11 amino acid fragment of NanoLuc luminescent reporter (Promega Corporation), and when complexed to the larger LgBit fragment, the reconstituted enzyme produces light in the presence of furimazine substrate (Schwinn et al., 2018). Briefly, HLA-B HiBit myoblasts were plated into 1536-well plates, treated with 4.0 ng/ml human IFN-beta and 2,816 compounds from the NCATS Pharmaceutical Collection (NPC) that contains all drugs approved in the US, EU, and Japan (Huang et al., 2011) in an 8-point, 1:5 titration with a high final concentration of 46 uM. After 24 hrs of treatment, cells were assayed by Nano-Glo HiBiT Lytic Detection System (Promega) and luminescence measured by a ViewLux 1430 Ultra HTS (Perkin Elmer).
Huang R, Southall N, Wang Y, Yasgar A, Shinn P, Jadhav A, Nguyen D-T, Austin CP. 2011. The NCGC pharmaceutical collection: a comprehensive resource of clinically approved drugs enabling repurposing and chemical genomics. Sci Transl Med 3:80ps16. doi:10.1126/scitranslmed.3001862
Schwinn MK, Machleidt T, Zimmerman K, Eggers CT, Dixon AS, Hurst R, Hall MP, Encell LP, Binkowski BF, Wood K V. 2018. CRISPR-Mediated Tagging of Endogenous Proteins with a Luminescent Peptide. ACS Chem Biol 13:467-474. doi:10.1021/acschembio.7b00549
PROTOCOL TABLE (as described by Inglese et al., 2007)
SEQUENCE No. (e.g., 1, 2, 3, etc.); […] (e.g., Cells, Incubation, Reagent, etc.); VALUE; DESCRIPTION
1a; Cells; 5 uL; Use a Multidrop Combi (Thermo Scientific) to seed 350 cells/well into nine Greiner 1536 well white/solid bottom, high base, TC plates in 5 ul/well of iHSKM growth medium (GM) without dexamethasone into columns 1+2. Add metal lids with gas-exchange holes
1b; Cells; 5 uL; Use a Multidrop Combi (Thermo Scientific) to seed 350 cells/well into nine Greiner 1536 well white/solid bottom, high base, TC plates in 5 ul/well of iHSKM GM without dexamethasone + 4 ng/ml IFN-b into columns 3 - 48. Add metal lids with gas-exchange holes
2; Incubate; 1 hr; Incubate at 37 C, 5% CO2, 95% RH
[…]
On the % scale 0 is the no-effect control and ±100 the full control effect; potency means the concentration at half of the fitted maximal effect.

| SMILES | activity change, negative = inhibition | Potency |
| --- | --- | --- |
| COc1cc(O)c(C(=O)c2ccccc2)cc1S(=O)(=O)O | 0.218% (inactive) |  |
| O=C1OC(CN2CCOCC2)CN1/N=C/c1ccc([N+](=O)[O-])o1 (stereo not given) | 0.444% (inactive) |  |
| Cc1cccc(C)c1NC(=O)c1ccccc1C(=O)O | 22.6% (inactive) |  |
| CC1CCc2c(N3CCC(O)CC3)c(F)cc3c(=O)c(C(=O)O)cn1c23 (stereo not given) | -3.39% (inactive) |  |
| CC(=O)Nc1ccc(CC(=O)O)cc1 | 6.06% (inactive) |  |
| O=C(Nc1ccc([N+](=O)[O-])cc1)Nc1ccc([N+](=O)[O-])cc1 | -3.05% (inactive) |  |
| Cc1cc2c(OCC(CNC(C)(C)C)OC(=O)c3ccccc3)cccc2[nH]1 (stereo not given) | -27.9% (inactive) |  |
| C[C@H]1O[C@@H](O[C@H]2CC[C@@]3(C)[C@H](CC[C@@H]4[C@@H]3C[C@@H](O)[C@]3(C)[C@@H](C5=CC(=O)OC5)CC[C@]43O)C2)C[C@H](O)[C@@H]1O[C@H]1C[C@H](O)[C@H](O[C@H]2C[C@H](O)[C@H](O[C@@H]3O[C@H](CO)[C@@H](O)[C@H](O)[C@H]3O)[C@@H](C)O2)[C@@H](C)O1 |  | 528 nM (active) |
| C[C@@H](O)[C@H]1C(=O)N2C(C(=O)O)=C([C@H]3CCCO3)S[C@H]12 | -0.475% (inactive) |  |
| COc1cc(C(=O)N2CCCCCCC2)cc(OC)c1OC | 18.3% (inactive) |  |
| CCO[C@@H]1O[C@H](C(COCc2ccccc2)OCc2ccccc2)[C@H](OCc2ccccc2)[C@H]1O (stereo not given in full) | -19% (inactive) |  |
| CC(C)CCCC(C)N (stereo not given) | -2.74% (inactive) |  |
| Nc1ccc(S(=O)(=O)Nc2cnc3ccccc3n2)cc1 | 1.01% (inactive) |  |
| CC(C)[C@@H]1CC[C@@H](C)CC1=O | -0.327% (inactive) |  |
| COc1ccc(S(=O)(=O)N2c3ccc(Cl)cc3[C@@](O)(c3ccccc3Cl)[C@H]2C(=O)N2CCC[C@@H]2C(N)=O)cc1OC | -10.7% (inactive) |  |
| Cc1ccc(-c2ncc(Cl)cc2-c2ccc(S(C)(=O)=O)cc2)cn1 | 4.75% (inactive) |  |
| CCN(CC)CCNC(=O)c1cc(Br)c(N)cc1OC | -1.41% (inactive) |  |
| CCc1oc2ccccc2c1C(=O)c1cc(Br)c(O)c(Br)c1 | -24.3% (inactive) |  |
| CCN(CC)CCOC(=O)C1(c2ccccc2)CCCC1 | 1.02% (inactive) |  |
| OC[C@H]1O[C@@H]2O[C@H]3[C@H](O)[C@@H](O)[C@@H](O[C@H]4[C@H](O)[C@@H](O)[C@@H](O[C@H]5[C@H](O)[C@@H](O)[C@@H](O[C@H]6[C@H](O)[C@@H](O)[C@@H](O[C@H]7[C@H](O)[C@@H](O)[C@@H](O[C@H]8[C@H](O)[C@@H](O)[C@@H](O[C@H]1[C@H](O)[C@H]2O)O[C@@H]8CO)O[C@@H]7CO)O[C@@H]6CO)O[C@@H]5CO)O[C@@H]4CO)O[C@@H]3CO | 15.2% (inactive) |  |

| SMILES | activity change, negative = inhibition | Potency |
| --- | --- | --- |
| CCCCN=C(N)N=C(N)N | 1.89% (inactive) |  |
| OC1C(O)C(O)C(O)C(O)C1O (stereo not given) | 0.062% (inactive) |  |
| CCCCCCCCCCCCSCCOCCO | -2.19% (inactive) |  |
| CCCCOC(=O)CC(CC(=O)OCCCC)(OC(C)=O)C(=O)OCCCC | -12.7% (inactive) |  |
| NC1CCN(c2nc3c(cc2F)c(=O)c(C(=O)O)cn3-c2ccc(F)cc2F)C1 (stereo not given) | -17.9% (inactive) |  |
| Cc1ccc2c(Br)cc(Br)c(O)c2n1 | -18% (inactive) |  |
| COc1cc(NS(=O)(=O)c2ccc(N)cc2)ncn1 | 2.92% (inactive) |  |
| Nc1nc(-c2ccccc2)c(Br)c(=O)[nH]1 | -9.05% (inactive) |  |
| CCOC(=O)c1ccc(N)cc1 | 1.17% (inactive) |  |
| CCOc1cc(OCC)c(C(=O)CCC(=O)O)cc1OCC | -4.09% (inactive) |  |
| CCCCC(CC)CN1CN(CC(CC)CCCC)CC(C)(N)C1 (stereo not given) | -6.75% (inactive) |  |
| Cc1ccc(O)c([C@H](CCN(C(C)C)C(C)C)c2ccccc2)c1 | -23.1% (inactive) |  |
| CCC(Cc1c(I)cc(I)c(N)c1I)C(=O)O (stereo not given) | 0.0194% (inactive) |  |
| CC(=O)NCCCCCC(=O)O | 0.603% (inactive) |  |
| CC(C)(C)NC[C@H](O)COc1nsnc1N1CCOCC1 | -3.26% (inactive) |  |
| CCCCCCCCCCCCCCCCO | 1.29% (inactive) |  |
| CC(C)(C)NCC(O)COc1cccc2c1C[C@H](O)[C@H](O)C2 (stereo not given in full) | 5.87% (inactive) |  |
| Cc1ncc(CO)c(C=O)c1O | 11.3% (inactive) |  |
| C[C@@H](O)[C@H]1C(=O)N2C(C(=O)O)=C(S[C@@H]3CN[C@H](CNS(N)(=O)=O)C3)[C@H](C)[C@H]12 | -8.74% (inactive) |  |
| CCN1CCCC(OC(=O)C(c2ccccc2)c2ccccc2)C1 (stereo not given) | 3.99% (inactive) |  |
